Wnt bcat act: activates Wnt/beta-catenin signaling in a reporter cell assay | activation, % at 9.35 µM | hit rate 1.2% among 300,000 | activator, plate reader; in the data active = activation above about 30%, passing the limit was not always enough;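 note: 0% = neutral control wells and 100% = positive control wells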
MITF act: activators of MITF-driven TRPM1 promoter activity in SK-MEL-5 cells. activation, % at 12.5 µM. hit rate 0.75% among 300,000. SK-MEL-5 TRPM1-promoter luciferase, 24 h; % of positive control, neutral wells = 0;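 active = mean activation of at least 80% with every replicate also reaching 80%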;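 note: 0% = neutral control wells and 100% = parthenolide positive control wells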
Glyco luc inh: N-linked glycosylation inhibition; D54 ERlucT glycosylation luciferase reporter, 24 h; percent of 100 nM tunicamycin response; reporter increase, % at 12.5 µM; hit rate 0.23% among 360,000; AID 588692;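 active = mean luciferase reporter signal, scaled so untreated is 0 and the glycosylation-blocking control 100, at or above a set limit in every replicate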;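 note: luciferase carries N-glycosylation sites so blocking glycosylation raises the light; 0% = median of neutral control wells and 100% = median of 100 nM tunicamycin wells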
PfHsp90 yeast 2: inhibits growth of yeast expressing Plasmodium falciparum Hsp90. S. cerevisiae expressing PfHsp90, BacTiter-Glo ATP, 48 h; yeast lacking PDR1 and PDR3 efflux regulators. inhibition, % at 9.4 µM. hit rate 0.32% among 310,000. AID 504621;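 active = every replicate shows inhibition above about 80%, whatever the replicate mean, limit read from the data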;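 note: 0% = DMSO neutral controls and 100% = 20 µM radicicol positive controls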
MITF TRPM1 inh: reduces MITF-dependent TRPM1 promoter luciferase signal; SK-MEL-5 TRPM1 promoter luciferase, 24 h; inhibition, % at 12.5 µM; hit rate 0.83% among 330,000; AID 488899;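 active = mean inhibition across replicates of 60% or more, whatever share of single replicates reaches that level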
NSD2 HMT inh: inhibitors of human histone methyltransferase NSD2; O96028; NSD2 peptide methylation, AlphaScreen, 120 min; inhibition, % at 12.5 µM; hit rate 0.54% among 310,000; AID 743445; in the data active = inhibition above about 50%
Numbers without * were called inactive; ? = inconclusive; . = not tested or not shown. Most compounds without a hit are left out; they make up all but 2.9% or so of the library.

SMILES	Wnt bcat act	MITF act	Glyco luc inh	PfHsp90 yeast 2	MITF TRPM1 inh	NSD2 HMT inh
C(=NN=C1c2ccccc2-c2ccccc21)c1c[nH]c2ccccc12	17.1	4.8	2.8	130.6*	-6.1	-1.0
Cc1ccc(C)c2c1CCC(=Cc1ccccc1[N+](=O)[O-])C2=O	-7.1	.	-0.7	.	.	-1.2
CN(C)c1ncnc2c1ncn2C1OC(CO)C(O)C1O (stereo unspecified)	.	-41.0	-13.3	12.7	42.0	5.9
COC(=O)c1cc(OC)c(OC)cc1NC(=S)NC(=O)c1ccco1	-0.9	11.2	39.6*	7.3	-20.0	-3.9
O=C(/C=C/c1ccccc1)Nc1cccc(C(=O)NCCCCc2ccccc2)c1	4.9	6.4	-3.5	-26.2	-1.2	.
CCOC(=O)c1c(C)[nH]c(C)c1C(=O)CSc1nc2ccccc2c(=O)n1-c1ccc(CC)cc1	-3.2	-11.3	-1.0	-5.2	12.4	-2.4
CCOc1ccc(NC(=O)Nc2cccc(C(=O)O)c2)cc1	-30.6	-93.7	-6.3	23.5	93.6*	0.4
COc1ccc2c(c1)[nH]c1c(=O)n(/N=C/c3ccc(OC)c(CN4CCCC4)c3)cnc12	0.5	8.5	-0.5	-3.7	-10.4	.
CCCc1cc(CN(C)C(=O)CC2C(=O)NCCN2Cc2ccccc2C)[nH]n1 (stereo unspecified)	1.5	-4.7	1.0	-0.9	5.8	0.7
Cc1cc(-c2ccccc2)n(-c2ccccc2)n1	10.4	.	-2.2	-10.8	-43.6	-3.5
COC(=O)[C@]12C[C@H](CC(=O)N3CCC(c4ccccc4)CC3)C(=O)N(Cc3ccccc3)C1=C[C@H](C(C)C)O[C@@H]2C1CC1	0.4	.	.	.	.	.
CC(=O)c1ccc(NC(=O)c2ccc([N+](=O)[O-])o2)cc1	6.1	.	?	3.4	17.6	3.4
Cc1nc(-c2ccc([N+](=O)[O-])cc2)nc2[nH]ccc(=O)c12	36.8*	104.9*	-12.6	13.7	-103.1	4.5
CCOC(=O)c1ccc(NC2=CC(=O)C(=O)c3ccccc32)cc1	.	-74.6	0.3	-15.5	75.5*	25.8
Cn1c(=O)cc(SCC(=O)NCCC2=CCCCC2)c2ccccc21	-0.1	4.3	0.0	-7.1	-5.0	-0.9
O=C(/C=C/c1cccs1)Nc1cccnc1	12.0	91.9*	0.0	0.2	-92.2	2.7
CCCCN(C(=O)c1cc(-c2ccco2)nc2ccccc12)c1c(N)n(CCC)c(=O)[nH]c1=O	0.2	6.2	-1.2	1.2	-6.1	2.3
CC(C)(C)c1ccc(-c2noc(CCC(=O)Nc3cccnc3)n2)cc1	-8.4	-79.0	-4.7	7.6	79.0*	.
Cc1cc(C)c2cccc(N)c2n1	-2.0	4.6	8.7	18.5	-2.5	12.7
C=CCn1c(SCc2cccc(C(F)(F)F)c2)nnc1-c1ccc(OC)cc1	.	.	.	.	.	-1.8
CC(=O)N1CCCN(C(=O)C2CCN(c3ncnc4c3sc3cccc(F)c34)CC2)CC1	.	.	.	.	.	1.1
COc1ncccc1-c1nnn(-c2ccccc2Br)n1	15.8	16.1	4.2	2.6	-15.0	.
O=C(N/N=C/c1ccco1)c1cc(-c2ccncc2)nc2ccccc12	-4.1	-41.0	28.1*	42.6	42.1	-0.4
CCc1ccn2cc(-c3ccc4c(c3)OCO4)nc2c1	-4.8	.	-20.8	26.6	64.7*	1.4
Cc1cccc(Nc2nc(N)c([N+](=O)[O-])c(N3CC(C)CC(C)C3)n2)c1 (stereo unspecified)	-3.5	-5.2	-6.9	101.1*	7.0	3.3
SMILES	Wnt bcat act	MITF act	Glyco luc inh	PfHsp90 yeast 2	MITF TRPM1 inh	NSD2 HMT inh
Cc1ccc(/C=N/Nc2ccc(Cl)nn2)cc1	37.4*	95.1*	1.5	5.9	-93.3	2.4
O=C(CSc1nnc(-c2cccc(Br)c2)o1)N1CCNC1=O	-1.2	87.7*	4.1	-10.6	-85.4	0.2
c1ccc(-c2noc(-c3ccncc3)n2)nc1	.	10.4	-10.5	1.7	-9.6	-0.4
O=C(Nc1nnc(-c2ccc3c(c2)CCCC3)o1)c1ccc(Cl)cc1Cl	-3.4	10.0	0.9	104.6*	-5.9	.
CCN(CC)S(=O)(=O)c1cccc(C(=O)N/N=C(\C)c2cccs2)c1	-0.9	100.6*	0.6	-44.8	-91.4	-1.1
CCCCCCCCN1C(=O)[C@@H](CC(=O)N2CCC(c3ccccc3)CC2)C[C@@]2(C(=O)OC)C1=C[C@H](C1CCCC1)O[C@@H]2C	-9.3	.	.	.	.	.
COc1cc2c(cc1NC(=O)C(Cl)Cl)-c1ccc(NC(=O)C(Cl)Cl)cc1C2	-2.5	-74.5	21.0	-7.0	74.2*	1.0

Compound activity deposited in PubChem BioAssay by Broad Institute.
